SENP6 inh: SENP6 protease inhibitors, primary screen, biochemical, luminescence, uHTS. inhibition, % at 10 µM. Recombinant SENP6 catalytic domain, aminoluciferin luminescence. AID 2599, 2010. Sentrin-specific protease 6 (Homo sapiens), Q9GZR1. actives 1.8% (n = 330,000);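 active = inhibition above about 50% at the single tested dose, limit read from the data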;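 also: plate controls were DMSO wells with enzyme for no effect and DMSO wells lacking enzyme for full effect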
Target sequence (Q9GZR1 628-1112 limits assumed): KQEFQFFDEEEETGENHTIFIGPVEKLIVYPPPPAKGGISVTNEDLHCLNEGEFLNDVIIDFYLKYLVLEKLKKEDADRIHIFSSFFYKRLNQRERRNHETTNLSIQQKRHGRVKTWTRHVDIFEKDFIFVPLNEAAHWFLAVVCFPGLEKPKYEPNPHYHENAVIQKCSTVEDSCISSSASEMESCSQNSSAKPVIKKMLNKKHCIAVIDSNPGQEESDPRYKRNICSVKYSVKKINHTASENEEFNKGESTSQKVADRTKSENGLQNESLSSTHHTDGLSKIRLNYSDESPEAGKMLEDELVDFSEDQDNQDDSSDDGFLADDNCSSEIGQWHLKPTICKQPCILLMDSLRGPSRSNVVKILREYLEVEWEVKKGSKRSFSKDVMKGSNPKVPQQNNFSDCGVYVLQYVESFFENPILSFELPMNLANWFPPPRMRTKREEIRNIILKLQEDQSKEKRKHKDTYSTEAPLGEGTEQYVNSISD
SENP7 inh: SENP7 protease inhibitors, primary screen, biochemical, luminescence, uHTS | Sentrin-specific protease 7 (Homo sapiens), Q9BQF6 | recombinant SENP7, Z-RLRGG-aminoluciferin luminescence, 40 min | inhibition, % at 5 µM | actives 1.5% (n = 330,000) | AID 434973, 2010;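 active = inhibition above about 50% at the single test dose, limit read from the data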;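 also: plate controls were DMSO with enzyme for no effect and no enzyme buffer wells for full effect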
Platelet DG rel: inhibitors of platelet dense granule secretion, primary screen, cell-based, MLPCN, human platelets | inhibition, %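 (compounds screened at 7.5 µM in platelet-rich plasma)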 | AID 1663, 2009 | actives 0.22% (n = 300,000) | human platelet-rich plasma, SFLLRN dense granule ATP release, luminescence;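 active = mean replicate score, as percent of positive control, at or above 50; inconclusive = mean below 50 but at least one replicate at or above 50; inactive = mean and every replicate below 50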
SENP8 block-1: SENP8 protease inhibitors, primary screen, biochemical, luminescence; actives 1.2% (n = 330,000); inhibition, % at 10 µM; Sentrin-specific protease 8 (Homo sapiens), Q96LD8; purified SENP8, Z-RLRGG-aminoluciferin cleavage; in the data active = inhibition above about 50%
SENP8 block-2: human SENP8 protease inhibitors, primary screen, biochemical, fluorescence, Nedd8 protein substrate, uHTS | Sentrin-specific protease 8 (Homo sapiens), Q96LD8 | recombinant SENP8 | inhibition, % at 20 µM | actives 0.64% (n = 360,000); in the data active = inhibition mostly above about 40%, no sharp cut-off; inactive = mostly below about 27%
SENP8 confirm: SENP8 protease inhibitors, retest, confirmation, biochemical, luminescence, single concentration; AID 488912, 2010; inhibition, % at 12.5 µM; shares compounds with SENP7 inh; Recombinant SENP8, Z-RLRGG-aminoluciferin luminescence, 60 min; actives 40% (n = 6,200);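 active = mean inhibition across replicates above about 50%, limit read from the data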
SENP6 confirm: SENP6 protease inhibitors, confirmation, biochemical, luminescence, single concentration. shares compounds with SENP7 inh. recombinant SENP6, Z-RLRGG-aminoluciferin luminescence. inhibition, % at 12.5 µM. actives 58% (n = 6,200)
SENP7 conf: SENP7 protease inhibitors, retest, confirmation, biochemical, luminescence, single concentration; shares compounds with SENP7 inh; recombinant SENP7, Z-RLRGG-aminoluciferin luminescence, 40 min; inhibition, % at 12.5 µM; actives 69% (n = 6,200)
Casp3 select: caspase-3 protease inhibitors, confirmation, selectivity assay for SENP inhibitor project, biochemical, single concentration; shares compounds with SENP7 inh; inhibition, % at 12.5 µM; purified caspase-3, Z-DEVD-aminoluciferin luminescence, 60 min; actives 60% (n = 6,200);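 active = mean inhibition above about 50%, limit read from the data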;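 also: plate controls were enzyme with DMSO for no effect and wells without caspase-3 for full effect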
SENP luc ctr: interferes with luciferase luminescence in SENP counter-screen | Pre-incubated SENP8/Z-RLRGG-aminoluciferin, luciferase luminescence interference | actives 39% (n = 6,200) | inhibition, % at 12.5 µM | shares compounds with SENP7 inh | AID 488919;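 active = mean inhibition above about 50% when retested at one dose, limit read from the data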;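 also: plate controls were DMSO wells with completed reaction for no effect and substrate without enzyme for full effect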
* marks the source's active call; other numbers are inactive results; ? = inconclusive; · = no result shown. Compounds with a hit are over-represented: about 2.4% of the library has one in this group of screens.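 The calls were made as follows, unless noted: active = mean inhibition above about 50% in the one-dose retest (limit read from the data); inactive = the rest.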

SMILES	SENP6 inh	SENP7 inh	Platelet DG rel	SENP8 block-1	SENP8 block-2	SENP8 confirm	SENP6 confirm	SENP7 conf	Casp3 select	SENP luc ctr
C=C[C@@H]1c2cc(C)ccc2N(S(=O)(=O)c2ccc(C)cc2)[C@H](c2ccc(OC(C)=O)cc2)C1(C#N)C#N	-4	-1	·	9	-2	·	·	·	·	·
O=C(O)c1cccc(Nc2ncnc3ccccc23)c1	68*	-3	3	59*	-6	70*	64*	85*	36	68*
O=C(O)c1ccc(/C=N/Nc2nc3ccccc3[nH]2)cc1	-3	58*	24	49	-193	14	17	46	33	4
Cc1ccc(C)c(NC(=O)CN(C)C(=O)CC2OC(=O)c3ccccc32)c1 (centres undefined)	-11	-5	·	-1	-2	·	·	·	·	·
COc1cc(OC)cc(C(=O)O/N=C(\N)c2ccccn2)c1	-4	-2	13	-2	8	·	·	·	·	·
Cc1nc(N2CCN(c3ccccc3)CC2)[nH]c(=O)c1C	19	6	-5	-5	10	·	·	·	·	·
O=C(O)c1ccc(/C=N/NC(=O)c2cc(-c3ccc4c5c(cccc35)CC4)n[nH]2)cc1	-2	17	0	7	-20	·	·	·	·	·
Cc1c(Cl)cnc(NC(=O)COC(=O)c2ccc([N+](=O)[O-])s2)c1Cl	71*	16	4	47	20	-14	76*	7	-3	-7
Cc1cc(C)cc(Nc2ccc(C(=O)O)cc2N)c1	2	1	-17	0	-476	·	·	·	·	·
O=C(NC(=S)Nc1sc2c(c1C(=O)O)CCCC2)c1ccccc1	4	-5	1	-5	14	·	·	·	·	·
OC1Cc2ccccc2C1Nc1cccc(C(F)(F)F)c1 (centres undefined)	·	·	·	·	14	·	·	·	·	·
Nc1ccc(O)c2c(=O)cc(-c3ccccc3Cl)oc12	60*	36	-2	53*	16	-6	2	17	11	8
Cc1ccc(N=Cc2c(O)c3ccccc3oc2=O)cc1F	-11	70*	5	35	-200	31	25	33	9	18
COc1cc(/C=C(\C#N)c2nc3ccccc3[nH]2)ccc1OC(=O)c1ccco1	75*	73*	32	83*	-428	66*	67*	99*	86*	27
O=C(O/N=C1/CCSc2ccccc21)c1ccccc1	89*	74*	4	79*	-18	90*	89*	98*	79*	75*
COc1ccccc1-c1ocnc1C(=O)N1CCN(S(=O)(=O)c2ccc(NC(C)=O)cc2)CC1	-34	-1	-2	5	-1	·	·	·	·	·
Fc1ccccc1-c1nc(-c2ccc(-c3nn[nH]n3)cc2)no1	97*	92*	·	96*	-236	98*	98*	102*	96*	98*
CC(/C=C1\SC(=S)N(NS(=O)(=O)c2ccc(C)cc2)C1=O)=C\c1ccccc1	-13	13	2	84*	38	-9	84*	11	23	7
COc1cccc(-c2nc(-c3ccc(C(=O)O)cc3)no2)c1	99*	97*	50*	95*	-12	99*	100*	103*	99*	86*
CC1CCN(C2=C(NS(=O)(=O)c3ccc(Cl)cc3)C(=O)c3ccccc3C2=O)CC1	63*	14	12	5	33	4	6	6	10	0

Screening data (PubChem)
